Results published in publication PMC4081100, “A DNA-binding-site landscape and regulatory network analysis for NAC transcription factors in Arabidopsis thaliana”.

Experiments:
Assay in all cases: universal protein binding microarray (PBM); transcription factors of Arabidopsis thaliana; high values mean tight binding
GST-ANAC092(1-176) = biological target: T1, GST-ANAC092(1-176) (Arabidopsis thaliana, UniProt Q9FKA0 1-176); settings: protein: recombinant; tags: GST; chain copies: 2; dsDNA, one strand shown
T1 sequence: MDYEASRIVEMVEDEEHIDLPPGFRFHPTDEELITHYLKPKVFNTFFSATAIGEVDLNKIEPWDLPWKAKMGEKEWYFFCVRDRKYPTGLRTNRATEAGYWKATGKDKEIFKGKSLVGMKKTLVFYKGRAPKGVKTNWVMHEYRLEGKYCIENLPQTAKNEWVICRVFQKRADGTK
How it was run: (§1)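 Each value is a normalised enrichment score (E-score) describing binding. The GST-tagged proteins, NAC-domain, full-length or DNA-binding-domain, were induced in cells (zinc-finger proteins with zinc acetate added) and purified on glutathione–Sepharose 4B. They were applied at 200 to 500 nM final, in duplicate, to double-stranded custom all-10-mer Agilent 4 × 180K arrays, and gapped and ungapped 8-mers were scored.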

GST-NTL6(1-168) = GST-NTL6(1-168) (Arabidopsis thaliana, UniProt Q9SCK6 1-168); settings: protein: recombinant; tags: GST; chain copies: 2; dsDNA, one strand shown
How it was run: as §1

GST-ANAC019 NAC domain = biological target: T2, GST-ANAC019 NAC domain (Arabidopsis thaliana, UniProt Q9C932 14-162); settings: protein: recombinant; tags: GST; chain copies: 2; dsDNA, one strand shown
T2 sequence: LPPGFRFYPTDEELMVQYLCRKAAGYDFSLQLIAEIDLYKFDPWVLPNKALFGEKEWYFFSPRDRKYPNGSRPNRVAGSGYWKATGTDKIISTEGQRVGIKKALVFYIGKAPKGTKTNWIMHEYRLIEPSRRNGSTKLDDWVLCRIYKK
How it was run: as §1

GST-ANAC055(1-171) = biological target: T3, GST-ANAC055(1-171) (Arabidopsis thaliana, UniProt Q9LDY8 1-171); settings: protein: recombinant; tags: GST; chain copies: 2; dsDNA, one strand shown
T3 sequence: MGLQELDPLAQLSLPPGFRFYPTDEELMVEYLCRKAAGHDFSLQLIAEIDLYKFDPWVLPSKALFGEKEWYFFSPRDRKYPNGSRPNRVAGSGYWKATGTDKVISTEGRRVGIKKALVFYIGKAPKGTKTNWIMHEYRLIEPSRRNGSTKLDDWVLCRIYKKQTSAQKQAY
How it was run: as §1

GST-ATAF1 NAC domain = biological target: T4, GST-ATAF1 NAC domain (Arabidopsis thaliana, UniProt Q39013 7-158); settings: protein: recombinant; tags: GST; chain copies: 2; dsDNA, one strand shown
T4 sequence: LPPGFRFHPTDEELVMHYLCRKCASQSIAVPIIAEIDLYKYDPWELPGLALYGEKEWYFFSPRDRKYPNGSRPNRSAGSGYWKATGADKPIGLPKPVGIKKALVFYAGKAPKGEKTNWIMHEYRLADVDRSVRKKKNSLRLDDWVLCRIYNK
How it was run: as §1

[1] = biological target: T5, GST-ANAC092(1-285) full length (Arabidopsis thaliana, UniProt Q9FKA0 1-285); settings: protein: recombinant; tags: GST; chain copies: 2; dsDNA, one strand shown
T5 sequence: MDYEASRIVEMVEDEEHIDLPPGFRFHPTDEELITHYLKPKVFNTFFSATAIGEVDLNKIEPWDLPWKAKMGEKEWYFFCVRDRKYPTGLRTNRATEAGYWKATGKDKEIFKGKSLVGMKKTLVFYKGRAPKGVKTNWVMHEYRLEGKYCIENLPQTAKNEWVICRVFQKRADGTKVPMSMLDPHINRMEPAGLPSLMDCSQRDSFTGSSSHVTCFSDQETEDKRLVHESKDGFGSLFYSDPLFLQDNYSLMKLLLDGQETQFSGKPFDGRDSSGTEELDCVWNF
How it was run: as §1

GST-NST2(1-184) = biological target: T6, GST-NST2(1-184) (Arabidopsis thaliana, UniProt Q9M274 1-184); settings: protein: recombinant; tags: GST; chain copies: 2; dsDNA, one strand shown
T6 sequence: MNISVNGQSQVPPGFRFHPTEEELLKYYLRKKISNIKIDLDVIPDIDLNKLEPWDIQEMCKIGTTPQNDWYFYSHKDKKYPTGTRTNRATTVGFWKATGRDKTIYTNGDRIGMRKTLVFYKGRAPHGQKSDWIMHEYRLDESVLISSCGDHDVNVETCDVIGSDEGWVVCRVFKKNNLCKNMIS
How it was run: as §1

GST-NTL8 NAC domain = biological target: T7, GST-NTL8 NAC domain (Arabidopsis thaliana, UniProt Q9XIN7 14-156); settings: protein: recombinant; tags: GST; chain copies: 2; dsDNA, one strand shown
T7 sequence: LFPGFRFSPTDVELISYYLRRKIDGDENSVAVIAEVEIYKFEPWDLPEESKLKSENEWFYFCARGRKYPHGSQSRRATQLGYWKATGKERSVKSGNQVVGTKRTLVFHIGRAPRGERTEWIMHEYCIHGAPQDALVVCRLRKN
How it was run: as §1

GST-SND1(1-203) = biological target: T8, GST-SND1(1-203) (Arabidopsis thaliana, UniProt Q9LPI7 1-203); settings: protein: recombinant; tags: GST; chain copies: 2; dsDNA, one strand shown
T8 sequence: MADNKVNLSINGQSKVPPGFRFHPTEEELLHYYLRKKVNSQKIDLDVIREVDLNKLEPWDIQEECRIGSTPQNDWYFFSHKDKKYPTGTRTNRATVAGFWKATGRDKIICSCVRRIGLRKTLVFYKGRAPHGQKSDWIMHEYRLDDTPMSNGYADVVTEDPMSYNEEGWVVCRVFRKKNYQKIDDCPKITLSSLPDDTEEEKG
How it was run: as §1

GST-VND7 NAC domain = biological target: T9, GST-VND7 NAC domain (Arabidopsis thaliana, UniProt Q9C8W9 9-158); settings: protein: recombinant; tags: GST; chain copies: 2; dsDNA, one strand shown
T9 sequence: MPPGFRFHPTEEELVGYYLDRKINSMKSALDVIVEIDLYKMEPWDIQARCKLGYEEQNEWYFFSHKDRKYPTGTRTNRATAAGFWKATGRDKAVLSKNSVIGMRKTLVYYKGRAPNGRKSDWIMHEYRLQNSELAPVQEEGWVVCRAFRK
How it was run: as §1

GST-NAP(1-166) = biological target: T10, GST-NAP(1-166) (Arabidopsis thaliana, UniProt O49255 1-166); settings: protein: recombinant; tags: GST; chain copies: 2; dsDNA, one strand shown
T10 sequence: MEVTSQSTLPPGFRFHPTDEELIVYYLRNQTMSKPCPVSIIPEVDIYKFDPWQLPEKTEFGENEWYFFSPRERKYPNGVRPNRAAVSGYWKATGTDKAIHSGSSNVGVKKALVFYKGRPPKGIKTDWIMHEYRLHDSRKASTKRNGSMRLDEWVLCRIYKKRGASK
How it was run: as §1

GST-WRKY1(266-371) = GST-WRKY1(266-371) (Arabidopsis thaliana, UniProt Q9SI37 266-371); settings: protein: recombinant; tags: GST; dsDNA, one strand shown
How it was run: as §1

GST-WRKY1(266-371), sequence (Q9SI37 266-371): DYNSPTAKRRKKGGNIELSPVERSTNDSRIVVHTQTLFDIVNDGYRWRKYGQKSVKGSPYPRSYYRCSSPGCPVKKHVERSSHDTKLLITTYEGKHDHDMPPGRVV
GST-NTL6(1-168), sequence (Q9SCK6 1-168): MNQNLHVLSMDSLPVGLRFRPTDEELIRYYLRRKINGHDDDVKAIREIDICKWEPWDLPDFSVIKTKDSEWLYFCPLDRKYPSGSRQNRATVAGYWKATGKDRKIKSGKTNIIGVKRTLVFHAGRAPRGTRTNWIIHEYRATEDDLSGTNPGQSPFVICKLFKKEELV

| Sequence | binding signal (GST-ANAC092(1-176)) [E-score] | binding signal (GST-NTL6(1-168)) [E-score] | binding signal (GST-ANAC019 NAC domain) [E-score] | binding signal (GST-ANAC055(1-171)) [E-score] | binding signal (GST-ATAF1 NAC domain) [E-score] | binding signal [1] [E-score] | binding signal (GST-NST2(1-184)) [E-score] | binding signal (GST-NTL8 NAC domain) [E-score] | binding signal (GST-SND1(1-203)) [E-score] | binding signal (GST-VND7 NAC domain) [E-score] | binding signal (GST-NAP(1-166)) [E-score] | binding signal (GST-WRKY1(266-371)) [E-score] |
| --- | --- | --- | --- | --- | --- | --- | --- | --- | --- | --- | --- | --- |
| AAGAAACC | 0.246 | 0.261 | 0.0937 | 0.135 | 0.177 | 0.311 | 0.265 | 0.435 | 0.216 | 0.139 |  |  |
| GGCGTAAC | 0.21 |  |  |  | 0.0594 | 0.277 | 0.129 |  | 0.421 | 0.0835 | 0.0618 |  |
| ACGCTTCC | 0.334 | 0.0789 | 0.171 | 0.106 | 0.139 | 0.402 | 0.206 |  | 0.296 | 0.151 | 0.0721 |  |
| CCAAGTCA |  |  |  |  |  |  |  |  | 0.0686 |  |  | 0.426 |
| CGAAGCAA | 0.243 | 0.325 |  |  |  | 0.271 | 0.208 | 0.339 | 0.427 | 0.169 |  |  |
| AGCTTTCC | 0.171 | 0.233 | 0.126 | 0.111 |  | 0.133 |  | 0.434 | 0.123 | 0.116 |  |  |
| CGTAGACC |  |  |  |  |  |  |  |  | 0.0522 |  |  | 0.434 |
| AAACCCTC |  | 0.141 | 0.0591 | 0.134 |  |  |  | 0.414 | 0.101 | 0.1 | 0.0744 |  |
| TGAAGCAA | 0.232 | 0.389 | 0.0575 |  |  | 0.32 | 0.314 | 0.422 | 0.447 | 0.187 |  |  |
| TGACCGAA |  |  |  |  |  |  |  |  | 0.0502 |  |  | 0.459 |
| AAGCACGC | 0.32 |  | 0.127 |  | 0.121 | 0.407 | 0.0521 |  | 0.21 | 0.0817 | 0.0699 |  |
| GGCGTCAA |  |  |  |  |  |  |  |  | 0.0673 |  |  | 0.401 |
| ACGCTATC | 0.43 |  | 0.106 |  | 0.0721 | 0.454 | 0.303 |  | 0.431 | 0.0789 | 0.104 |  |
| GCGTCAAA |  |  |  |  |  | 0.0819 | 0.052 | 0.0775 | 0.0924 | 0.0799 |  | 0.409 |
| CTTGCTTC | 0.288 | 0.295 | 0.0507 |  |  | 0.368 | 0.204 | 0.303 | 0.403 | 0.0829 |  |  |
| AGGAAAGC | 0.23 | 0.253 | 0.214 | 0.119 | 0.124 | 0.0813 | 0.0888 | 0.436 | 0.188 | 0.177 | 0.0763 |  |
| CTTTCCTC | 0.0932 | 0.104 | 0.0599 | 0.0748 |  |  |  | 0.453 | 0.147 | 0.0728 |  |  |
| TGAAGGAA | 0.108 | 0.379 | 0.0877 | 0.0856 | 0.0713 | 0.0772 | 0.197 | 0.469 | 0.342 | 0.0645 |  |  |
| GAAGGGAA | 0.091 | 0.227 | 0.101 |  |  |  | 0.0954 | 0.44 | 0.112 | 0.0803 |  |  |
| ACCCCGCC | 0.271 | 0.182 | 0.295 | 0.123 | 0.253 | 0.264 | 0.213 | 0.284 | 0.32 | 0.241 | 0.1 |  |
| ACCGTTGA | 0.112 |  |  |  |  | 0.205 |  |  | 0.123 |  | 0.132 | 0.404 |
| GAGTTGAC |  |  | 0.0811 |  |  |  | 0.102 |  | 0.0621 |  |  | 0.476 |
| CTTAGTCA |  | 0.243 |  |  | 0.101 |  |  | 0.091 | 0.118 |  |  | 0.424 |
| AGGAAAGG | 0.0968 | 0.0725 | 0.0699 |  |  |  | 0.064 | 0.44 | 0.136 |  |  |  |
| GTCAAAGA |  |  |  | 0.078 |  | 0.0725 | 0.053 |  | 0.167 |  |  | 0.469 |
| TAGGGAAA | 0.106 | 0.177 | 0.0861 |  | 0.088 | 0.115 |  | 0.438 | 0.0953 |  |  |  |
| CGTAGTCA |  |  | 0.0805 |  | 0.117 |  |  |  | 0.161 |  |  | 0.405 |
| CCTTTGAC |  |  |  |  |  |  |  | 0.0589 | 0.101 |  |  | 0.475 |
